Measured values as given in PubChem BioAssay AID624330 (Southern Research Specialized Biocontainment Screening …, 2012).
Among all 340,000 compounds or so, about 2,100 (0.62%) were called active.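 How the source made its calls: active means first-screen hits whose inhibition reached a set limit at any dose in the follow-up dose series; inconclusive means inhibition above the set first-screen limit but never retested; inactive means the rest.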 These entries were drawn from the full list. Measured potencies and affinities stand elsewhere.

Molecular target: Rac GTPase-activating protein 1 (Homo sapiens) (UniProt Q9H0H5)
Sequence (Q9H0H5 whole entry, looked up): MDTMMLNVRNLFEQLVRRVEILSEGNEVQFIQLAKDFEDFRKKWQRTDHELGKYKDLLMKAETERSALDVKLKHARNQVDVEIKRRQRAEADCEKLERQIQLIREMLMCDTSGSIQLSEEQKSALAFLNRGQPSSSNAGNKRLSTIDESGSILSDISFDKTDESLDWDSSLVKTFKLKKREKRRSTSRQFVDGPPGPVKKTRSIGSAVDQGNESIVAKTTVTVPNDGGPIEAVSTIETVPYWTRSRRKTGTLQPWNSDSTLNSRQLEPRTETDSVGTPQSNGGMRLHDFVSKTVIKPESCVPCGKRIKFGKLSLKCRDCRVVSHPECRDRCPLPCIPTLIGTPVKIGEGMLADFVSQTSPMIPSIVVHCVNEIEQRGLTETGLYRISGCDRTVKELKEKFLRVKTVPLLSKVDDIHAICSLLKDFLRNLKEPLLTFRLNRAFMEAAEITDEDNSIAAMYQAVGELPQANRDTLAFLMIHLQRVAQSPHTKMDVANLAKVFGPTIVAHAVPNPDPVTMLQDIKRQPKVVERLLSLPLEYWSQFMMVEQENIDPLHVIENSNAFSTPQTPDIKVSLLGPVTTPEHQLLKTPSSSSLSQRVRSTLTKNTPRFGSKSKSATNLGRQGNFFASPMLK
Assay: blockers of MgcRacGAP-driven Rac1 GTP hydrolysis – biochemical, ADP Hunter fluorescence, primary and confirmatory, confirmation (AID 624330);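 further: fluorescence reports GDP produced by GAP-driven GTP hydrolysis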
Conditions: MgcRacGAP-stimulated Rac1 GTP hydrolysis, at 30 µM, hits give high values, GST-tagged Rac1 F28L mutant substrate

inhibition, inactive:
O=C(/C=C/c1ccc(Cl)c(Cl)c1)NCCCn1ccnc1 7.08%
CN1c2ccc(Cl)cc2C(=O)NC1c1ccc([N+](=O)[O-])s1 (centres undefined) 11.4%
Cc1cccn2c(=O)c(C=NCc3ccccc3)c(NCCO)nc12 7.69%
C#CCOCCOCCOCCNc1nc(N2CCN(C(=O)[C@H](CCCCN)n3cc([C@@H](N)CO)nn3)CC2)nc(N2CCN(C(=O)[C@H](CCCCN)n3cc([C@@H](N)CC(C)C)nn3)CC2)n1 19.8%
C#CCOCCOCCOCCNc1nc(N2CCN(C(=O)[C@H]([C@@H](C)CC)n3cc([C@@H](N)CC(C)C)nn3)CC2)nc(N2CCN(C(=O)[C@H](CCCCN)n3cc([C@@H](N)C(C)CC)nn3)CC2)n1 (some centres undefined) 19.8%
C#CCOCCOCCOCCNc1nc(N2CCN(C(=O)C(Cc3cc4ccccc4[nH]3)n3cc(C(N)C(C)CC)nn3)CC2)nc(N2CCN(C(=O)C(Cc3cc4ccccc4[nH]3)n3cc(C(N)C(C)CC)nn3)CC2)n1 (centres undefined) 4.22%
C#CCOCCOCCOCCNc1nc(N2CCOCC2)nc(N2CCN(C(=O)[C@H](CCCCN)n3cc([C@@H](N)CC(C)C)nn3)CC2)n1 11.6%
C#CCOCCOCCOCCNc1nc(N2CCOCC2)nc(N2CCN(C(=O)[C@H](Cc3cc4ccccc4[nH]3)n3cc([C@@H](N)C(C)CC)nn3)CC2)n1 (some centres undefined) 13.4%
C#CCOCCOCCOCCNc1nc(N2CCN(C(=O)[C@H](CCCCN)n3cc(C(N)CC(C)C)nn3)CC2)nc(N2CCN(C(=O)[C@H](CCC(=O)O)n3cc(C(N)[C@H](C)CC)nn3)CC2)n1 (some centres undefined) 13.4%
CC(OC(=O)c1cc(=O)[nH]c2ccccc12)C(=O)N1C(C)CCCC1C (centres undefined) 3.29%
COc1ccccc1Nc1nnc(SCc2cc(=O)n3cc(C)ccc3n2)s1 10.9%
Cc1cc(C)n2nc(SCc3nc4ccccc4[nH]3)nc2n1 3.82%
C/C=C\C=C/C(=O)Nc1cccc(C2=NOC3(C2)C[C@@H](C(N)=O)N(C(=O)COc2ccc(Cl)cc2)C3)c1 (some centres undefined) 7.01%
O=C(c1sc2ccccc2c1Cl)N1CCN(c2ncccn2)CC1 5.52%
Cc1nc(Nc2nc(CSc3ccc(Cl)cc3)cc(=O)[nH]2)nc2ccccc12 4.96%
O=C(COC(=O)C1CC(=O)N(c2ccccc2)C1)c1ccccc1 (centres undefined) 4.11%
O=C(CCCN1C(=O)/C(=C/c2ccccc2Cl)SC1=S)NCCCN1CCOCC1 12.8%
O=C1C(=Cc2ccccc2O)SC(=S)N1CCCN1CCOCC1 14.5%
CCN(CC)C(=S)Nc1ccc2nc3n(c(=O)c2c1)CCCCC3 3.47%
O=C(Nc1ccccn1)c1cc2ccccc2cc1O 6.04%
O=C(O)c1ccccc1C(=O)Nc1ccccn1 3.57%
OCCSc1c(F)c(SCCO)c(SCCO)c(F)c1SCCO -1.8%
Cn1c(=O)[nH]c(=O)c2c1nc(NCCc1ccccc1)n2CC(O)COc1ccccc1 (centres undefined) 4.54%
CCOC(=O)C1(CCOC)CCN(C/C=C/c2ccccc2OC)CC1 5.1%
O=C(CNC(=O)c1ccco1)N/N=C/c1cc(Br)ccc1O 5.36%
COc1cccc(/C=N/NC(=O)CNC(=O)c2cccnc2)c1O 5.08%
O=C(CNC(=O)c1cccs1)N/N=C/c1ccccc1[N+](=O)[O-] 3.27%
O=C(CNC(=O)c1ccncc1)N/N=C/c1cc(Br)ccc1O 3.51%
COc1cccc(/C=N/NC(=O)CNC(=O)c2cccs2)c1O 9.63%
O=C(N/N=C/c1ccc(O)cc1O)c1ccncc1 31.7%
O=C(CNC(=O)c1ccco1)N/N=C/c1ccccc1[N+](=O)[O-] 16.6%
COc1ccc(Br)cc1/C=N/NC(=O)CNC(=O)c1cccnc1 -12.5%
O=C1OC(COc2ccc(Br)cc2)CN1c1ccccc1 (centres undefined) 0.77%
Cc1ccc(OCc2nnc(SC(C)C(=O)O)n2Cc2ccccc2)cc1 (centres undefined) -1.5%
O=C(COC(=O)[C@@H]1CC(O)CN1S(=O)(=O)c1ccc2c(c1)OCCO2)Nc1ccccc1F (some centres undefined) 1.86%
O=C(c1ccc(Cl)nc1)N1CCN(C/C=C/c2ccccc2)CC1 10.5%
O=C(CN1C(=O)NC2(CCc3ccccc32)C1=O)c1c[nH]c2ccccc12 (centres undefined) -3.1%
CN1CCN(C(c2cccc(Cl)c2)c2ccccc2Cl)CC1 (centres undefined) 7.6%
CC1(C)C(=O)N(c2ccccc2)C1c1ccccc1O (centres undefined) 3.93%
Cc1cccc(OCC(=O)NCC(=O)N/N=C/c2ccc(O)cc2O)c1 18.5%
O=C(COc1ccccc1)NCC(=O)N/N=C/c1ccccc1 5.67%
O=C(CCCCCNC(=O)c1ccccc1)N/N=C/c1ccccc1O 3.53%
Oc1ccc(/C=N/NC(=S)Nc2cccnc2)c(O)c1O -102%
O=C(CCCCCNC(=O)c1ccccc1)N/N=C/c1ccc(F)cc1 6.47%
Oc1ccc(C=NNC(=S)Nc2cccnc2)nc1 7.4%
FC(F)(F)c1cnc(COc2ccc(Cl)cc2Cl)c(Cl)c1 7.97%
COc1ccccc1-c1cc(C(=O)NCc2ccco2)no1 11.6%
CCN(C[C@H]1N[C@@](C)(C(=O)OC)[C@H]2C(=O)N(C)C(=O)[C@@H]12)C(=O)Nc1ccc(C(F)(F)F)cc1 4.98%
COCCn1c(SC(C(=O)Nc2cc(C)ccc2OC)c2ccccc2)nnc1-c1ccc(Cl)cc1 (centres undefined) 8.02%
CC(C)COP(=O)(OCC(C)C)C(O)c1ccc2c(c1)OCO2 (centres undefined) 2.18%
N#Cc1c(-c2ccccc2)ccn(Cc2ccc(Cl)cc2)c1=O 11.4%
COc1cc(CNC2CCCCC2OC)cc(OC)c1OC (centres undefined) 21.8%
COc1cc(CNC2CCCC2)cc(OC)c1 16.2%
Cc1ccc(C)c(N2CCN(C(=O)Cc3ccc(NC4=NC5CS(=O)(=O)CC5S4)cc3)CC2)c1 (centres undefined) 15.3%
